Measured values as given in PubChem BioAssay (EPA / NIEHS).
The source made the active and inactive calls. The calls were made as follows: active = hit-call score of the fitted dose curve at least 0.9, where 1 is the maximum; inactive = score below 0.9.

Columns and labels:
Details in all cases: mRNA level, 48 h; actives raise or lower the signal
[1] = read-out: Pyruvate Dehydrogenase Kinase 4 (PDK4), PDK4 (gene 5166); test: LTEA_HepaRG_PDK4: Life Technologies and Expression Analysis (LTEA) Assay for Pyruvate Dehydrogenase Kinase 4 (PDK4) using HepaRG (AID 2283525)
How it was run: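 Eight-point, half-log concentration series (max 100 uM, 0.5% DMSO) applied to differentiated HepaRG cells for 48 h in duplicate. Endpoint: PDK4 mRNA induction or repression by qRT-PCR against DMSO baseline.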

[2] = read-out: NAD(P)H dehydrogenase [quinone] 1 (NQO1), NQO1 (gene 1728); test: LTEA_HepaRG_NQO1: Life Technologies and Expression Analysis (LTEA) Assay for NAD(P)H dehydrogenase [quinone] 1 (NQO1) using HepaRG (AID 2283526)
How it was run: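 In this assay, gene expression is read by qRT-PCR after 48 h exposure of HepaRG cells to eight concentrations (max 100 uM, half-log) in 0.5% DMSO. Each chemical runs in duplicate, and activity is scored relative to vehicle.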

[3] = read-out: Nuclear factor erythroid 2-related factor 2 (Homo sapiens) (UniProt Q16236); test: LTEA_HepaRG_NFE2L2: Life Technologies and Expression Analysis (LTEA) Assay for Nuclear factor erythroid 2-related factor 2 (NFE2L2) Transcription Factor using HepaRG (AID 2283527);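 also: TaqMan qRT-PCR transcript level normalised to ACTB GAPDH and POLR2A housekeeping genes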
Procedure: (§1) LTEA_HepaRG is a cell based, multiplexed-readout assay that uses HepaRG, a human liver cell line, with measurements taken at 48 hours after chemical dosing on a 96-well plate.LTEA_HepaRG_NFE2L2 is one of 102 assay component(s) measured in the LTEA HepaRG cell culture assay. It is a marker of Inflammation/injury.Data from the assay component LTEA_HepaRG_NFE2L2 was analyzed into 1 endpoint. This assay endpoint, LTEA_HepaRG_NFE2L2, was analyzed with bidirectional fitting relative to DMSO as the negative control and baseline of activity. Using a type of inducible reporter, measures of mRNA induction for gain or loss-of-signal activity can be used to understand regulation of transcription factor activity. To generalize the intended target to other relatable targets, this assay endpoint is annotated to the dna binding intended target family, where the subfamily is basic leucine zipper.
(§2) A total of 1060 chemcials from the ToxCast library were tested in eight-point concentration-response experiments. Cell culture and cytotoxicity assays were conducted at Thermo Fisher Scientific's Custom Services facility (Madison, WI). A single lot of human HepaRG cells (Thermo Fisher Scientific, Frederick, MD) was used for the cell culture experiments. 96-well format collagen type I coated plates of human HepaRG cells were prepared using established methods. Briefly, cryopreserved HepaRG cells were thawed, plated at a density of approximately 100,000 cells/well in HepaRG Thaw, Plate, and General Purpose media (HPRG770, Thermo Fisher Scientific), and incubated for 48 hours. […] Fluidigm's 96.96 Dynamic ArrayTM (Fluidigm, Amsterdam, the Netherlands) technology was used for gene expression analyses by quantitative reverse transcription polymerase chain reaction (qRT-PCR, performed by Quintiles/Expression Analysis, Durham, NC)89. […]

[4] = read-out: succinate dehydrogenase complex iron sulfur subunit B (SDHB), SDHB (gene 6390); test: LTEA_HepaRG_SDHB: Life Technologies and Expression Analysis (LTEA) Assay for succinate dehydrogenase complex iron sulfur subunit B (SDHB) using HepaRG (AID 2283528)
How it was run: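 A human HepaRG culture in serum-free induction medium received test chemicals for 48 h over an eight-point range capped at 100 uM. SDHB expression change was quantified by qRT-PCR.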

[5] = read-out: Signal transducer and activator of transcription 3 (Homo sapiens) (UniProt P40763); test: LTEA_HepaRG_STAT3: Life Technologies and Expression Analysis (LTEA) Assay for Signal transducer and activator of transcription (STAT3) using HepaRG (AID 2283529)
How it was run: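 In this transcriptional endpoint, HepaRG cultures receive test chemicals at up to 100 uM for 48 h, tested in duplicate. STAT3 mRNA is normalized to ACTB, GAPDH and POLR2A.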

[6] = read-out: solute carrier (SLCO1B1), SLCO1B1 (gene 10599); test: LTEA_HepaRG_SLCO1B1: Life Technologies and Expression Analysis (LTEA) Assay for solute carrier (SLCO1B1) using HepaRG (AID 2283530)
Procedure: as §1, with “plate.LTEA_HepaRG_SLCO1B1” for “plate.LTEA_HepaRG_NFE2L2”, “NR mediated transport.Data” for “Inflammation/injury.Data”, “LTEA_HepaRG_SLCO1B1” for “LTEA_HepaRG_NFE2L2”, “LTEA_HepaRG_SLCO1B1,” for “LTEA_HepaRG_NFE2L2,”, “transporter” for “dna binding”, “organic anion transporter.” for “basic leucine zipper.”
as §2

[7] = read-out: sulfotransferase 2A1 (SULT2A1), SULT2A1 (gene 6822); test: LTEA_HepaRG_SULT2A1: Life Technologies and Expression Analysis (LTEA) Assay for sulfotransferase 2A1 (SULT2A1) using HepaRG (AID 2283531)
How it was run: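 Expression change of SULT2A1, by qRT-PCR with three housekeeping-gene normalization, was scored bidirectionally versus DMSO. Cells: differentiated HepaRG, dosed in duplicate for 48 h across 8 points, highest 100 µM, half-log dilution, 0.5% DMSO.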

[8] = read-out: Transforming Growth Factor (TGFA), TGFA (gene 7039); test: LTEA_HepaRG_TGFA: Life Technologies and Expression Analysis (LTEA) Assay for Transforming Growth Factor (TGFA) using HepaRG (AID 2283532)
How it was run: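 Gene expression of TGFA was quantified by qRT-PCR after human HepaRG cells were treated for 48 h with test chemicals (eight concentrations, highest 100 uM, 0.5% DMSO). Activity in either direction was fitted relative to DMSO.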

[9] = read-out: Transforming Growth Factor (TGFB1), TGFB1 (gene 7040); test: LTEA_HepaRG_TGFB1: Life Technologies and Expression Analysis (LTEA) Assay for Transforming Growth Factor (TGFB1) Transporter using HepaRG (AID 2283533)
How it was run: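 TGFB1 transcript measured by qRT-PCR with normalisation to three housekeeping genes (ACTB, GAPDH, POLR2A); human HepaRG line treated in duplicate for 48 hr with an 8-point series topping at 100 uM, 0.5% DMSO vehicle, bidirectionally fitted.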

TIMP1, TIMP1 (gene 7076) = test: LTEA_HepaRG_TIMP1: Life Technologies and Expression Analysis (LTEA) Assay for TIMP1 using HepaRG (AID 2283534);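 also: TaqMan qRT-PCR signal normalized to ACTB GAPDH and POLR2A housekeeping genes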
Procedure: as §1, with “plate.LTEA_HepaRG_TIMP1” for “plate.LTEA_HepaRG_NFE2L2”, “Cell proliferation, survival, death.Data” for “Inflammation/injury.Data”, “LTEA_HepaRG_TIMP1” for “LTEA_HepaRG_NFE2L2”, “LTEA_HepaRG_TIMP1,” for “LTEA_HepaRG_NFE2L2,”, “protease inhibitor” for “dna binding”, “metalloproteinase inhibitor.” for “basic leucine zipper.”
as §2

Measured: outcome

Signal transducer and activator of transcription 3 (Homo sapiens), sequence (P40763 whole entry, looked up): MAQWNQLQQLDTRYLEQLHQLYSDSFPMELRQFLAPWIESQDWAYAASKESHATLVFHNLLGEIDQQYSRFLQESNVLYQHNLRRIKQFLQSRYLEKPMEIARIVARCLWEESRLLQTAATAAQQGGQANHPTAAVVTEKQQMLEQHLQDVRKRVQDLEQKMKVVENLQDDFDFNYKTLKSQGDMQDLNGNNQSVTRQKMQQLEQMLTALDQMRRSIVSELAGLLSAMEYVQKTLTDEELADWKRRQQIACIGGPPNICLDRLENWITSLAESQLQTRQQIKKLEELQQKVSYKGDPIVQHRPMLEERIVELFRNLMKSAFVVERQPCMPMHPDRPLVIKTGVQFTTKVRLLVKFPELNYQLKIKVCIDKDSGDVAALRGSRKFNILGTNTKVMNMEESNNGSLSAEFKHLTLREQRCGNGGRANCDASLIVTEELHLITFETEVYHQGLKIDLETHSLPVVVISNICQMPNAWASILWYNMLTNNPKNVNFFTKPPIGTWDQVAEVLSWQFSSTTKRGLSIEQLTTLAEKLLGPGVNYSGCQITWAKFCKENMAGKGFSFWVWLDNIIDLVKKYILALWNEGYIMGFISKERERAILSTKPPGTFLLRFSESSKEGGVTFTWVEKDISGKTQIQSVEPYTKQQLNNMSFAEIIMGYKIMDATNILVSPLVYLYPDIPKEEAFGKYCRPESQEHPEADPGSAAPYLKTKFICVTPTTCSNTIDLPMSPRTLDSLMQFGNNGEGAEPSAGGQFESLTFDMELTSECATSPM
Nuclear factor erythroid 2-related factor 2 (Homo sapiens), sequence (Q16236 whole entry, looked up): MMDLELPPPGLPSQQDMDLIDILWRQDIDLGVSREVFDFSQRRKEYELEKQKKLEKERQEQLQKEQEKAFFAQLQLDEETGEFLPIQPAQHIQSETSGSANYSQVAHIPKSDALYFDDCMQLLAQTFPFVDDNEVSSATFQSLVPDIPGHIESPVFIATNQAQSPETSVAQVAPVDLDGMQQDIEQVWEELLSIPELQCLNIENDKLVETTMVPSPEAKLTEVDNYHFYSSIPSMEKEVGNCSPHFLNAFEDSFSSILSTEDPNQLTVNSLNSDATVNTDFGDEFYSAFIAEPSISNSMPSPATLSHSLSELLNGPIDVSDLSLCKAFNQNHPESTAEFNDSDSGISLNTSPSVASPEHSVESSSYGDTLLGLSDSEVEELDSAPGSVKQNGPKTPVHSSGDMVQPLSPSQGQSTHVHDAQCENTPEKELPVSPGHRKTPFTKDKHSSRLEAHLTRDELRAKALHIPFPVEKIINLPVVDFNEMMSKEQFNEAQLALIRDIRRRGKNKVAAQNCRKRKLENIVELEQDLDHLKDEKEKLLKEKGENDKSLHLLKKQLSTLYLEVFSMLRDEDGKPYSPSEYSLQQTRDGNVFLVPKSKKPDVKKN

Nc1ccc(C(=O)O)cc1
inactive: all assays above

Cc1ccc([N+](=O)[O-])cc1N
inactive: all assays above

C1CNCCN1
inactive: all assays above
